PubChem BioAssay
Activity calls are given as the source filed them.

How the values were obtained:
[1] = system: Plasmodium falciparum Sir2 (PF13_0152, Sir2A); experiment: pfSir2 binders on small-molecule microarrays, primary screen, biochemical, small-molecule microarray, 635 nm fluorescence (AID 1098); conditions: small-molecule microarray binding, fluorescence 635 nm; higher = more signal;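 further: score merges spot fluorescence intensity with its signal-to-noise ratio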
[2] = small-molecule microarray binders of probe aDKK1, primary screen, biochemical, biotinylated probe, 635/667 nm fluorescence (AID 1099); conditions: higher = more signal;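 further: score merges 667nm spot fluorescence with signal to noise across triplicate slides; reference of the scale not given here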
[3] = small-molecule microarray binders of probe aCHRDL2, primary screen, biochemical, biotinylated probe, 635/667 nm fluorescence (AID 1100); conditions: higher = more signal
[4] = splicing luciferase reporter signal modulators, primary screen, spliceosome inhibition project, cell-based, HEK293, splice +/- reporter (AID 1101); conditions: luminescence, 24 h, higher = more signal, called active from +8 up or from −8 down;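 further: HEK293 cells carrying a splicing-competent luciferase reporter gene; test concentration not given here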
[5] = target: Fibroblast growth factor 10 (Homo sapiens) (UniProt O15520); experiment: FGF10 binders on small-molecule microarrays, primary screen, biochemical, small-molecule microarray, 635 nm fluorescence (AID 1102); conditions: FGF10 binding, fluorescence 635 nm, higher = more signal
Fibroblast growth factor 10 (Homo sapiens), sequence (O15520 whole entry, looked up): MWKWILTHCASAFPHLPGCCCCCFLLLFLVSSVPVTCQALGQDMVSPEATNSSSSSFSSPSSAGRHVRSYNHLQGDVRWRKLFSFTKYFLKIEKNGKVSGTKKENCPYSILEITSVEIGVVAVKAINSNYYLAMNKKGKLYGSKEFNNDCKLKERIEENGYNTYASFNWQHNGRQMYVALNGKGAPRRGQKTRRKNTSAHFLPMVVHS

[6] = system: glycogen synthase kinase-3 (GSK3A per assay name; protocol says GSK3B); experiment: GSK3 binders on small-molecule microarrays, primary screen, biochemical, small-molecule microarray, 635 nm fluorescence, GSK3A (AID 1103); conditions: small-molecule microarray binding, fluorescence 635 nm; higher = more signal; further: the record names both GSK3A and GSK3B
[7] = target: Epidermal growth factor receptor (Homo sapiens) (UniProt P00533); experiment: EGFR binders on small-molecule microarrays, primary screen, biochemical, small-molecule microarray, 635 nm fluorescence (AID 1104); conditions: EGFR binding, higher = more signal;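 further: score merges 667 nm emission intensity with spot signal to noise over triplicate slides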
Epidermal growth factor receptor (Homo sapiens), sequence (P00533 whole entry, looked up): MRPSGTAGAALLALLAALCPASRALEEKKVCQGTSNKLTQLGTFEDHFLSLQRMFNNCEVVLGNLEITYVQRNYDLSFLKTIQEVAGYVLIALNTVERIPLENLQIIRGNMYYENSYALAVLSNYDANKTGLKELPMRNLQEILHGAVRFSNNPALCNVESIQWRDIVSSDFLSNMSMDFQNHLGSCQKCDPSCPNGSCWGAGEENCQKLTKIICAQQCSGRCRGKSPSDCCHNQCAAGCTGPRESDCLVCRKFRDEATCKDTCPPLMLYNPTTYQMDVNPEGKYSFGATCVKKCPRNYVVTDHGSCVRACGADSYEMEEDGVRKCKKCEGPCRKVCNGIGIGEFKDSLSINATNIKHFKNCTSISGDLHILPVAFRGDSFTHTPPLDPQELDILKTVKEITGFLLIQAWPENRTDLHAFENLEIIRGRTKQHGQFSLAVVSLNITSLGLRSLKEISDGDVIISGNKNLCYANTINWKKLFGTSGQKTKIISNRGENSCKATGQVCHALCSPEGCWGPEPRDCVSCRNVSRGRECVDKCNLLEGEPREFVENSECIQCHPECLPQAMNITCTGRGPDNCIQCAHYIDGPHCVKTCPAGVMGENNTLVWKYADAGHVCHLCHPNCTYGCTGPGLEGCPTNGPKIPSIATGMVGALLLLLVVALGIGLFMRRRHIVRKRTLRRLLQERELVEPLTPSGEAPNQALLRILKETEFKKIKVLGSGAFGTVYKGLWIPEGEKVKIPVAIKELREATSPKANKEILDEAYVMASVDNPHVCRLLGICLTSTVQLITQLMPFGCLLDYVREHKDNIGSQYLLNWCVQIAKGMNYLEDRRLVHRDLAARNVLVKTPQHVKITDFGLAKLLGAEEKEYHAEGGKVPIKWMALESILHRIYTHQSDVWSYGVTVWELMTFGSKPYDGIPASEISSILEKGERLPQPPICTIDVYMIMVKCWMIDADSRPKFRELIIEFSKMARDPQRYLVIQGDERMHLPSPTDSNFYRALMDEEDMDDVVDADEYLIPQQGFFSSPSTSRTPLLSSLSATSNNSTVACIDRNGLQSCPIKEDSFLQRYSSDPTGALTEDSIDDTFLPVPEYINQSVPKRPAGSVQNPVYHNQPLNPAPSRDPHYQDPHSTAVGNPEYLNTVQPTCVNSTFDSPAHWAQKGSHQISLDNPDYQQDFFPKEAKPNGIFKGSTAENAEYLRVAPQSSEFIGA

[8] = target: Follistatin-related protein 3 (Homo sapiens) (UniProt O95633); experiment: FSTL3 binders on small-molecule microarrays, primary screen, biochemical, small-molecule microarray, 635 nm fluorescence (AID 1105); conditions: FSTL3 binding, higher = more signal;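 further: score merges emission near 667 nm and signal to noise per printed spot across three slides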
Follistatin-related protein 3 (Homo sapiens), sequence (O95633 whole entry, looked up): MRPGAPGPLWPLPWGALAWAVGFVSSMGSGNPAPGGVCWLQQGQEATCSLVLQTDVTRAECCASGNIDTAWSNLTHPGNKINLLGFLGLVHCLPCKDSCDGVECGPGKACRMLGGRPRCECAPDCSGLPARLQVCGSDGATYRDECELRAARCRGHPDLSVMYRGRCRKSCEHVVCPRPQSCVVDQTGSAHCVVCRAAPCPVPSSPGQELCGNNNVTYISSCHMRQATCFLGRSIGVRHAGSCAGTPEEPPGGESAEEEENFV

[9] = target: Dickkopf-related protein 1 (Homo sapiens) (UniProt O94907); experiment: DKK1 binders on small-molecule microarrays, primary screen, biochemical, small-molecule microarray, 635 nm fluorescence scan (AID 1106); conditions: DKK1 binding, higher = more signal;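 further: score merges emission near 667 nm with signal to noise over three replicate slides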
Dickkopf-related protein 1 (Homo sapiens), sequence (O94907 whole entry, looked up): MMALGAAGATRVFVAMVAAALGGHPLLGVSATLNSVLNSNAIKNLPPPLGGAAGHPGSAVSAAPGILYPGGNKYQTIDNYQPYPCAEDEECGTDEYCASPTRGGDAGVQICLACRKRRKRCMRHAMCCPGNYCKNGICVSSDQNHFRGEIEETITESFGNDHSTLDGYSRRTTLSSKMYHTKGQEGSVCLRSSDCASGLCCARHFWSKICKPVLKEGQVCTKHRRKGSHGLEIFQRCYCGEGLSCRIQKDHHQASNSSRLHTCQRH

[10] = system: Inhibin beta A chain (activin A); experiment: INHBA (activin A) binders on microarrays, primary screen, biochemical, small-molecule microarray, 635 nm fluorescence scan (AID 1107); conditions: small-molecule microarray binding, higher = more signal;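 further: mouse activin A protein probed at 4.33 µg/mL on printed slides; score merges bound-protein fluorescence near 667 nm with spot signal-to-noise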

SMILES | composite z-score [1] | composite z-score [2] | composite z-score [3] | z-score [4] | composite z-score [5] | composite z-score [6] | composite z-score [7] | composite z-score [8] | composite z-score [9] | composite z-score [10]
CO[C@H]1COC(=O)[C@H](CCSC)NC(=O)CC=C[C@@H](C)[C@H](OC)COC(=O)[C@@H](OCc2ccccc2)C=C[C@@H]1C | 0.988 | -0.488 | -0.513 | 0.45 (inactive) | 0.605 | 0.751 | 0.975 | 0.922 | 1.38 | 0.824
COC(=O)CC=C[C@@H](C)[C@@H](C=NOC[C@@H](O)COCc1ccco1)OC | 1.05 | -0.589 | -1.34 | -0.485 (inactive) | -0.469 | 0.149 | -0.446 | -0.0313 | 1.15 | 0.533
CC(C)=NOC(C)CN1CCCCc2nc(C)c(C)cc21 (stereo not given) | 0.284 | -0.261 | -0.331 | 0.19 (inactive) | 0.151 | 0.0285 | 0.468 | 0.473 | 0.619 | 1.04
O=C1C[C@@H](O)[C@@H](O)[C@@H]2[C@@H]3C(=O)N(C4CCCCC4)C(=O)[C@@H]3CC[C@@H]12 | 0.607 | -0.28 | -0.504 | 0.602 (inactive) | 1.11 | 0.235 | 0.613 | 0.59 | 0.555 | -0.156
CC#CCOCCC=C1c2ccccc2[C@@H](OC)[C@@H]1C | 0.183 | -0.168 | -0.42 | 0.478 (inactive) | 0.593 | -0.406 | 0.0594 | 0.449 | 0.487 | -2.36
CCOC(=O)[C@H](CC(C)C)NC(=O)CCC1CC(OC(=O)NCc2ccc3c(c2)OCO3)CC2(CCCC(COC(=O)NCCC(C)C)O2)O1 (stereo not given in full) | 0.0402 | -0.494 | -0.36 | -0.748 (inactive) | 0.136 | -0.322 | 0.0946 | 0.115 | 0.0586 | 0.16
CC(=O)OC[C@H]1O[C@H](CC=NO[C@@H](C)c2cc(-c3c(C)cc(C)cc3C)no2)C=C[C@@H]1OC(C)=O | -0.229 | -0.341 | 0.0256 | 0.708 (inactive) | -0.151 | -0.55 | 0.0164 | -0.037 | -0.0281 | 0.363
CON=C1c2cc(OC)ccc2O[C@H](c2cccc(OC)c2)[C@H]1O | 0.386 | -0.0086 | -0.365 | -0.268 (inactive) | 0.934 | 0.498 | 0.52 | 0.81 | 0.636 | 0.593
CC(C)=CCCC(C)=CCON=C1C[C@@H](O)[C@@H](O)[C@@H]2[C@@H]3C(=O)N([C@@H](C)c4ccccc4)C(=O)[C@@H]3CC[C@@H]12 | 0.277 | -0.213 | -0.572 | -0.168 (inactive) | 0.461 | 0.598 | 0.407 | 0.319 | 0.134 | 0.521
CC(CCC(=O)OC[C@H]1O[C@H](C#Cc2ccccc2)C=C[C@@H]1Oc1ccc(C)cc1)=NO[C@@H](C)c1cc(-c2c(C)cc(C)cc2C)no1 | 0.199 | -0.293 | -0.0256 | 0.0536 (inactive) | -1.43 | -1.48 | -0.983 | -1.27 | -0.465 | 0.486
CON=C(C)CCN1CCCc2nc(C)c(C)cc21 | 0.858 | -0.117 | -0.429 | 0.205 (inactive) | 0.423 | 0.897 | 0.695 | 0.68 | 0.847 | 0.912
C[C@H]1CC[C@@H](C(=O)O)N[C@@H]1c1ccc(C#Cc2ccccc2)cc1 | 0.194 | 0.0274 | -0.273 | 0.29 (inactive) | 1.24 | 1.1 | 0.935 | 1.31 | 1.07 | 1.01
